Results on 7 molecules are retold here after PubChem BioAssay (Tox21).

Assay [1] in a line: qHTS assay to identify small molecule agonists of the hypoxia (HIF-1) signaling pathway (AID 1224846; active means well fitted activation curve with a large enough effect in the signal ratio in the repeat runs, not every such curve was filed as active; the % refers to the signal ratio). Summed up:
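HRE-bla ME-180 beta-lactamase reporter cells in medium with 0.5% dialyzed FBS, pre-incubated 5 h then exposed to compounds 17 h at 37C, 5% CO2; reporter induction read with CCF4-AM FRET substrate.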
Background: In qHTS, concentration-response curves come from the screen itself.

Assay [2] is described as follows: qHTS assay to identify small molecule agonists of H2AX - cell viability counter screen (AID 1224847; calls by dose curve; further: top concentration of the series differs between compounds; nearly all actives have a fitted effect of over 30% in size). An outline of the steps: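 Read-out: CellTiter-Glo luminescence, 30 min RT. Cells: wild-type CHO-K1, 1000/well, 10% FBS, plated overnight at 37C. Treatment: 15 concentrations, 3 hr, 37C, 0.76% DMSO.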
Assay [3] can be described thus: qHTS assay to identify small molecule antagonists of the estrogen related receptor (ERR) signaling pathway from Tox21 library (AID 1224848). Further: nearly all actives have a fitted effect of over 50% in size. An outline of the steps: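 ERR reporter cell line (from NTP) seeded 2,000 cells/well, rested 6 h at 37 C/5% CO2, then pin-dosed with compounds in DMSO. After 18 h at 37 C, ONE-Glo added; luminescence read after 30 min at room temperature.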

A short description of assay [4]: qHTS assay to identify small molecule agonists of the estrogen related receptor (ERR) signaling pathway from Tox21 library (AID 1224849; calls by dose curve; further: nearly all actives have a fitted effect of over 15% in size). The settings on record: ERR reporter cell line, ONE-Glo luciferase, 18 h; at 92.4 µM (top of the series) unless noted. An outline of the steps: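 ERR reporter cells (NTP line) pre-incubated 6 hours at 37 C, then exposed to compounds for 18 hours at 37 C. ONE-Glo luciferase luminescence was read after 30 minutes at room temperature.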

Assay [5] is described as follows: qHTS RealTime-Glo MT Cell Viability Assay in HEK293 cells - 32 hour (AID 1224868). Further: top concentration of the series differs between compounds; nearly all actives have a fitted effect of over 50% in size. Summed up: (§1)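 HEK293 cells seeded with NanoLuc/prosubstrate reagent, rested 5 h at 37 C, then dosed and kept at 37 C up to 40 h. Nonlytic real-time luminescence from viable cells read at 0, 8, 16, 24, 32 and 40 h.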
Assay [6] can be described thus: A CellTox Green Cytotoxicity Assay to monitor cytotoxicity in HEK293 cells - 0 hour (AID 1224869). Further: nearly all actives have a fitted effect of over 50% in size. Summed up: (§2)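 HEK293 cells, 600/well, were preincubated 5 hours and then exposed to compounds at 37 C for up to 40 hours. A cell-impermeant cyanine dye staining dead-cell DNA was read by fluorescence at 0, 8, 16, 24, 32 and 40 h time points.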
Assay [7] can be described thus: qHTS RealTime-Glo MT Cell Viability Assay in HepG2 cells - 40 hour (AID 1224870). Further: nearly all actives have a fitted effect of over 50% in size. An outline of the steps:
(§3)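 HepG2 cells (600/well) mixed with RealTime-Glo MT reagent, settled 5 h at 37 C/5% CO2 before compound addition. Nonlytic NanoLuc luminescence from viable-cell prosubstrate reduction read repeatedly during 40 h treatment at 37 C.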

Assay [8] is described as follows: A CellTox Green Cytotoxicity Assay to monitor cytotoxicity in HEK293 cells - 40 hour (AID 1224871). Further: nearly all actives have a fitted effect of over 45% in size. Further: potency means the concentration at half of the fitted maximal effect. Summed up: as §2
Assay [9] is described as follows: qHTS RealTime-Glo MT Cell Viability Assay in HEK293 cells - 16 hour (AID 1224872). Summed up:
as §1

Assay [10] can be described thus: qHTS RealTime-Glo MT Cell Viability Assay in HepG2 cells - 8 hour (AID 1224873). Further: nearly all actives have a fitted effect of over 55% in size. Summed up: as §3
Assay [11] is described as follows: qHTS RealTime-Glo MT Cell Viability Assay in HEK293 cells - 40 hour (AID 1224874). Further: nearly all actives have a fitted effect of over 50% in size. The settings on record: RealTime-Glo luminescence; max response: active compounds read low. An outline of the steps:
(§4)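 600 cells/well were plated with the nonlytic NanoLuc/prosubstrate reagent, pre-incubated 5 h, then given 23 nL of compound in DMSO. Incubation at 37 C for 40 h, with luminescence from viable-cell-reduced substrate read repeatedly from 0 h.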

A short description of assay [12]: A CellTox Green Cytotoxicity Assay to monitor cytotoxicity in HEK293 cells - 24 hour (AID 1224875). Further: nearly all actives have a fitted effect of over 45% in size. Summed up:
as §2

The nature of assay [13]: A CellTox Green Cytotoxicity Assay to monitor cytotoxicity in HepG2 cells - 16 hour (AID 1224876). Further: nearly all actives have a fitted effect of over 45% in size. An outline of the steps: (§5)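 HepG2 cells, 600/well, preincubated 5 h with CellTox Green dye, then exposed to Tox21 compounds in DMSO at 37 C for up to 40 h. Dead-cell DNA fluorescence read at the indicated time point.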
The nature of assay [14]: qHTS RealTime-Glo MT Cell Viability Assay in HepG2 cells - 32 hour (AID 1224877). Further: nearly all actives have a fitted effect of over 55% in size. Summed up: (§6)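 HepG2 cells (600/well) were dispensed with RealTime-Glo reagents, incubated 5 h at 37 °C, then treated with compounds in DMSO for up to 40 h. Nonlytic NanoLuc luminescence reflecting viable cells was read at each stated time point.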
Assay [15] can be described thus: A CellTox Green Cytotoxicity Assay to monitor cytotoxicity in HepG2 cells - 24 hour (AID 1224878). Further: nearly all actives have a fitted effect of over 45% in size. An outline of the steps:
as §5

The nature of assay [16]: qHTS RealTime-Glo MT Cell Viability Assay in HEK293 cells - 0 hour (AID 1224880). Summed up:
as §4

Assay [17] in a line: A CellTox Green Cytotoxicity Assay to monitor cytotoxicity in HEK293 cells - 32 hour (AID 1224881). Further: nearly all actives have a fitted effect of over 40% in size. Further: potency means the concentration at half of the fitted maximal effect. An outline of the steps:
as §2

Assay [18] in a line: qHTS RealTime-Glo MT Cell Viability Assay in HepG2 cells - 24 hour (AID 1224867). Further: nearly all actives have a fitted effect of over 50% in size. An outline of the steps:
as §6

A short description of assay [19]: A CellTox Green Cytotoxicity Assay to monitor cytotoxicity in HepG2 cells - 40 hour (AID 1224879). Further: nearly all actives have a fitted effect of over 40% in size. An outline of the steps: as §5

SMILES strings stand for the structures. Unmarked numbers belong to inactive results. Records with an inconclusive call do not appear. Calls of active or inactive are those of the source. Unless noted, the call rests on the fitted dose curve; in most records, active means well fitted curve in the direction sought with a large enough effect in the repeat runs; inconclusive means weak or mixed curves; inactive means no such curve, though single readings can be large; an effect the other way counts as inactive or inconclusive.
On the % scale 0 is the no-effect control and ±100 the full control effect.

Regarding `CC(=O)N(CC(=O)N(C)C)c1ccccc1`, the outcome in [1] was inactive. Moreover, the Potency result in [2], in assay [3], in assay [5], in assay [6], in assay [7] and in assay [8] was “inactive” each time. The Potency entry in assay [9], in assay [10], in [12], in assay [13], in assay [14] and in assay [15] was “inactive” in each case. In addition, the Potency entry in assay [16] and in assay [17] was “inactive” each time. For the same molecule, the activity change, positive = activation in assay [4] was 0.995% [at 42.5 µM]. Further, the max response in [11] is 1.18%.
For the molecule `O=C(O)/C=C/c1cnc[nH]1`, the molecule was classed as inactive in assay [1]. The Potency result in [2], in [18], in [5], in [6], in assay [7] and in [8] was “inactive” in each case. In addition, the Potency result in [9], in [10], in assay [12], in [13], in [14] and in assay [15] was “inactive” in each case. Also, the Potency entry in [16] and in [17] was “inactive” in each case. Further, the max response in assay [11] was -5.16%.
Take `O=C=NC1CCC(CC2CCC(N=C=O)CC2)CC1` (centres undefined): the call in assay [1] was inactive. Besides, the Potency result in assay [2], in [18], in [5], in assay [6], in assay [7] and in assay [9] was “inactive” in each case. Also, the Potency entry in assay [10], in assay [13], in assay [14], in assay [15], in [19] and in assay [16] was “inactive” throughout. Besides, the Potency is 49 µM (active) in assay [8] and 54.9 µM (active) in assay [17].
For `CC(C)c1ccccc1C(C)C`, the outcome in assay [1] was inactive. The Potency entry in [2], in [18], in assay [5], in [6], in assay [7] and in assay [8] was “inactive” in each case. Further, the Potency entry in assay [9], in [10], in assay [12], in assay [14], in [15] and in assay [17] was “inactive” throughout. For the same molecule, in assay [11], the max response is -23.5%.
Turning to `CCOc1nc2cccc(C(=O)O)c2n1Cc1ccc(-c2ccccc2-c2nn[nH]n2)cc1`, in [1], the call was inactive. Moreover, the Potency result in [2], in assay [18], in assay [5], in assay [6], in assay [7] and in [8] was “inactive” each time. Further, the Potency entry in assay [9], in [10], in assay [12], in [14], in assay [15] and in assay [16] was “inactive” in each case. Also, the Potency entry in assay [17] is “inactive”. The activity change, positive = activation in assay [4] is 4.21% [at 42.5 µM]. Also, the max response in [11] is 9.75%.
As to `CCN(CC)C(C)CN1c2ccccc2Sc2ccccc21` (centres undefined), the call in [1] was inactive. Also, the Potency result in [2], in assay [18], in assay [5], in assay [6], in [7] and in [8] was “inactive” in each case. Also, the Potency result in [9], in assay [10], in [12], in assay [13], in assay [14] and in [15] was “inactive” in each case. For the same molecule, the Potency entry in [16] and in assay [17] was “inactive” throughout.
For the molecule `S=C(S)NCCNC(=S)S`, the molecule was classed as inactive in [1]. Moreover, the Potency result in [2], in [18], in [5], in assay [6], in assay [7] and in assay [8] was “inactive” throughout. Besides, the Potency result in assay [9], in [10], in [12], in assay [13], in assay [14] and in [15] was “inactive” each time. In addition, the Potency entry in assay [19] and in [17] was “inactive” each time. The max response in assay [11] was -4.71%.
